In PubChem BioAssay (NCI) one finds growth data, which are given here for 40 molecules.

The structures appear in SMILES notation. The panel holds about 83,000 compounds, 20% with a hit somewhere; the sample as a whole holds those more often.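 Method: cells in 96-well plates; compound added at one concentration; 48 h incubation; percent growth measured; values under 10 scored active.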 Activity calls are given as the source filed them.

This test has as its system MCF7 breast. Briefly: NCI-60 one-dose screen, 48 h (100 = growth as untreated, 0 = no growth, -100 = all killed). The note with it: 10 µM unless noted. How it is done:
Growth inhibition of the MCF7 human tumor cell line is measured as a screen for anti-cancer activity. Cells are grown in 96 well plates and exposed to the test compound for 48 hours. Compounds are tested at a single concentration, which is 10^-5 M for most compounds. The reported endpoint is percent growth (GI% or GIPRCNT), where numbers from 0 - 100% represent growth inhibition, and numbers from -100% - 0 represent cell death. For example, a value of 40 represents 60% growth inhibition. A value of 0 means no net growth occurred over the course of the experiment. A value of -40 indicates 40% of cells at the beginning of the experiment died by the end of the experiment. A value of -100 means all cells are dead at the end of the experiment.
NCI-60 Human Tumor Cell Lines Screen was performed using the standard one-dose NCI protocol, which is described in more detail at https://dtp.cancer.gov/discovery_development/nci-60/default.htm.
Compounds with GIPRCNT values below 10 were considered active. Activity score was based on GIPRCNT using the following formula: […]
Score is 0 for GIPRCNT values of 100 or above, 50 for GIPRCNT values of 0, and 100 for GIPRCNT values of -100.
Consider `O=C1/C=C/[C@@H](O)[C@@H]2C[C@@H](O)C[C@H]2/C=C/CCC[C@H](CCc2ccccc2)O1`, for which the growth is -3.62% (active).

In the case of `CCn1cc(C(=O)O)c(=O)c2cc(F)c(N3CCN(CC(=O)Nc4ccc(S(=O)(=O)Nc5nccc(C)n5)cc4)C(C)C3)c(F)c21` (stereo not given), the growth was 96.7% (inactive).

As to `O=C(NNC(=O)c1ccc(NC(=O)c2ccccn2)cc1)Nc1ccc([N+](=O)[O-])cc1`, the growth is 95.7% (inactive).

As for `NC(=O)c1c(NC(=O)c2ccc3ccccc3c2)sc2c1CCC(=O)C2`, the growth was 52.6% (inactive).

For `COC(=O)c1c(C)nc(C)c2c1C(=O)C(Br)=C(NCc1ccccc1)C2=O`, the growth is -30.2% (active).

Regarding `COc1cc2c(cc1OC)C(C)N(S(N)(=O)=O)CC2` (stereo not given), the growth is 103% (inactive).

For the molecule `COc1ccc(C(=O)c2cc3c(N)c(C(=O)Nc4ccc(C)cc4)sc3nc2C)cc1`, the growth is 18.8% (inactive).

In the case of `CCCCC1=C(P(=O)(O)O)N[C@H](C(=O)O)CS1`, the growth was 89.3% (inactive).

For the molecule `Cc1nc2sc(C(=O)Nc3cccc(Br)c3)c(N)c2cc1C(O)c1ccccc1` (stereo not given), the growth is 21.9% (inactive).

Turning to `c1cc2c(ccc3[nH]c(-c4ccc5[nH]ncc5c4)c4c(c32)CCCC4)n1`, the growth is 23.3% (inactive).

Consider `c1ccc2cc(C[n+]3ccn(CCCCCCCCCCn4cc[n+](Cc5ccc6ccccc6c5)c4)c3)ccc2c1`, for which the growth was 15.7% (inactive).

Regarding `COc1ccc(Nc2nc(-c3cc(O)c(C)c(C)c3O)cs2)cc1`, the growth was 47.1% (inactive).

For `COc1cc2c(cc1OCCCN1CCN(CCCOc3cc4c(cc3OC)C(=O)N3CCC[C@H]3C=N4)CC1)C=CC(C)(C)O2`, the growth was -100% (active).

As for `CCOC(=O)C(=O)C(C(=O)OCC)c1ccccc1` (stereo not given), the growth is 101% (inactive).

For `C#COc1cccc(Nc2c(C#N)cnc3ncc(NC(=O)CCl)cc23)c1`, the growth was 5.39% [6.25 µM] (active).

For the molecule `Cn1cc(-c2nonc2-c2cn(C)c3ccccc23)c2ccccc21`, the growth was 19.4% (inactive).

On to `CCOC(=O)C1=C(c2ccccc2)N=C2SC=C(c3ccc(Cl)cc3)N2C1c1ccc(Cl)cc1` (stereo not given), for which the growth was 69.5% (inactive).

With `OCCn1cc(-c2nc(-c3c[nH]c4ncccc34)cs2)c2ccccc21`, the growth is 32.9% (inactive).

Turning to `CCCCNC(=O)Oc1ccc(/C(=C(/C)Cc2ccc(OC)cc2)c2ccc(OCCN(CC)CC)cc2)cc1`, the growth is 28.5% (inactive).

Consider `O=C(Nc1ccc(Oc2cccc(Cl)c2)c(Cl)c1)c1cnccn1`, for which the growth was 20.3% (inactive).

In the case of `COCCNC(=O)Nc1ccc2nc(-c3cccs3)c(-c3cccs3)nc2c1`, the growth was 78.9% (inactive).

Consider `Cc1cc(N2CCCCC2)cc(C)c1-c1csc(NC(=O)c2ccncc2)n1`, for which the growth is 32.6% (inactive).

With `CCOC(=O)c1nn(-c2ccc(S(N)(=O)=O)cc2)c2nc(C)cc(=O)n12`, the growth is 92.4% (inactive).

On to `COC1=CC(c2ccc[nH]2)=N/C1=C\c1[nH]c(C)c(CC(=O)NCc2ccccc2)c1C`, for which the growth was 11% (inactive).

For `CC(C)(C)[Si](C)(C)OC1[C@@H](CNC(=O)NC(=O)NC(N)=O)O[C@@H](n2cnc3c(NC(=O)Nc4ccccc4)ncnc32)[C@H]1O[Si](C)(C)C(C)(C)C` (stereo not given in full), the growth is 57.9% (inactive).

`CN(C)CC1CCC(CN(C)C)C1=O` (stereo not given): the growth is 93.7% (inactive).

On to `COC1=CC(c2ccc[nH]2)=N/C1=C\c1[nH]c(C)c(C)c1CCC(=O)OCc1ccccc1`, for which the growth is 3.15% (active).

For `O=C(/C=C(/C=C/c1ccc2[nH]ccc2c1)OB(F)F)/C=C/c1ccc2[nH]ccc2c1`, the growth was 12.5% (inactive).

On to `O=C1/C(=C/c2cn(-c3ccccc3)nc2-c2ccccc2)SC(=S)N1C1CCCCC1`, for which the growth is 86.2% (inactive).

On to `CS(=O)(=O)c1ccc(-c2cnn3ccc(-c4cccc(S(=O)(=O)C5CC5)c4)nc23)cc1`, for which the growth was 18% (inactive).

Take `COCCn1cc(-c2nc(-c3cc4cccnc4[nH]3)cs2)c2cc(OC)ccc21`: the growth was 0.765% (active).

For `Cc1ccc(CNc2ccc3nc(CCC4CCCCC4)[nH]c3c2)cc1`, the growth was 22.1% (inactive).

As for `Cc1c(O)cc(-c2cnc(Nc3ccccc3)s2)c(O)c1C`, the growth is 82.2% (inactive).

On to `CC(=O)O[C@@H]1C[C@]2(C(C)C)O[C@@]1(C)[C@@H]1CCC(C)=C1[C@@H]2OC(=O)/C=C/c1ccccc1`, for which the growth was 83.9% (inactive).

Regarding `NS(=O)(=O)c1ccccc1NC(=O)Nc1nc2ccccc2s1`, the growth was 82.4% (inactive).

As to `O=C1Nc2ccccc2/C1=C/c1cccn1CCCCn1c2ccccc2c(=O)c2ccccc21`, the growth is 3.81% (active).

Regarding `N#Cc1nc(-c2ccc(F)cc2)oc1S(=O)(=O)N1CCCCC1`, the growth was 56% (inactive).

Turning to `CCCc1c(OC(=O)c2ccccc2)nc2[nH]c(=O)sc2c1C`, the growth was 92.9% (inactive).

As to `CC(C)(Sc1cc(C(C)(C)C)c(O)c(C(C)(C)C)c1)Sc1cc(C(C)(C)C)c(OC(=O)CCCC(=O)O)c(C(C)(C)C)c1`, the growth was 36.2% (inactive).

In the case of `CCCCCCCCCCC(CN(CC)CC)C(O)c1ccccc1` (stereo not given), the growth is 1.87% (active).
